Results taken from PubChem BioAssay (NCI).
Compounds without any hit were thinned out: in the full panel of roughly 83,000, 20% have a hit.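 Growth was measured after 48 h exposure to one concentration of compound in 96-well plates. Values under 10 count as active.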 The source made the active and inactive calls.

Key:
Assay in all cases: NCI-60 one-dose screen, 48 h (100 = growth as untreated, 0 = no growth, -100 = all killed)
[1] = tested on: HOP-62 NSCLC; settings: 10 µM unless noted
[2] = tested on: NCI-H460 lung; settings: 10 µM unless noted
[3] = tested on: A549/ATCC NSCLC; settings: 10 µM unless noted
[4] = tested on: 786-0 renal; settings: 10 µM unless noted
[5] = tested on: K-562 leukemia; settings: 10 µM unless noted
[6] = tested on: SF-295 CNS; settings: 10 µM unless noted
[7] = tested on: SF-539 CNS; settings: 10 µM unless noted
[8] = tested on: UACC-257 melanoma; settings: 10 µM unless noted
[9] = tested on: SNB-75 CNS; settings: 10 µM unless noted
[10] = tested on: UO-31 renal; settings: 10 µM unless noted
[11] = tested on: CAKI-1 renal; settings: 10 µM unless noted
[12] = tested on: A498 renal; settings: 10 µM unless noted
[13] = tested on: HL-60(TB) leukemia; settings: 10 µM unless noted
[14] = tested on: MOLT-4 leukemia; settings: 10 µM
[15] = tested on: RPMI-8226 leukemia; settings: 10 µM unless noted
[16] = tested on: OVCAR-4 ovarian; settings: 10 µM unless noted
[17] = tested on: HCC-2998 colon; settings: 10 µM unless noted
[18] = tested on: MALME-3M melanoma; settings: 10 µM unless noted
[19] = tested on: RXF 393 renal; settings: 10 µM unless noted
[20] = tested on: BT-549 breast; settings: 10 µM

Measured: growth

NC(Cc1ccc2c(c1)OCO2)c1ccc2c(c1)OCO2 (centres undefined)
inactive: [1] 105% | [2] 104% | [3] 104% | [4] 98.5% | [5] 96.5% | [6] 96.8% | [7] 114% | [8] 103% | [9] 75.4% | [10] 100% | [11] 95.2% | [12] 92.1% | [13] 108% | [14] 107% | [15] 96.3% | [16] 101% | [17] 106%

C[CH2][Pb]([CH2]C)([CH2]C)[O]C(=O)COc1ccccc1
active: [1] -9.05% | [2] 4.05% | [4] -22% | [5] 4.92% | [19] 7.08% | [6] -62.3% | [7] -21.8% | [9] 4.45% | [10] -6.3% | [11] -5.81% | [12] -2.32% | [13] -48.1% | [14] -27.2% | [20] -11.4% | [17] -52%
inactive: [18] 21.8% | [16] 14.8%

COc1cc(C2CC(=O)Nc3nc(N)[se]c32)cc(OC)c1OC (centres undefined)
active: [6] 7.05%
inactive: [1] 70.9% | [2] 25.1% | [3] 45.7% | [4] 114% | [5] 83.9% | [18] 105% | [19] 116% | [7] 101% | [8] 99.6% | [9] 98.9% | [10] 99.9% | [11] 113% | [12] 82.8% | [13] 89.1% | [14] 82.7% | [15] 101% | [16] 105% | [20] 130% | [17] 107%
